# Rows were chosen to be rich in hits. Some 1.9% of all compounds tested hit in one or more screens of this group.
# eIF4E-4G inh = blocks eIF4E binding to eIF4G. AID 782. inhibition, % at 21.7 µM. TR-FRET eIF4E-eIF4GI(517-606) binding, 2 h. P63073+Q04637. 0.37% of 220,000 active;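 active means inhibition above about 30%, limit read from the data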;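 further: 0% = full FRET control wells and 100% = background wells lacking eIF4GI fragment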
# PABP1 MLLE inh = blocks PAM2 peptide binding to the PABP1 MLLE domain | inhibition, % at 20 µM | AID 588489 | GST-MLLE / FITC-PAM2 fluorescence polarization | 0.36% of 360,000 active | P11940; in the data active means inhibition above about 35%, passing the limit was not always enough;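 further: plate controls were DMSO wells with GST-MLLE for no effect and wells lacking GST-MLLE protein for full effect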
# 14-3-3 Bad inh = disrupts binding of bovine 14-3-3 zeta to phospho-Bad peptide. P63103. TR-FRET 14-3-3zeta/Dy647-pBad peptide displacement, 1 h. inhibition, % at 21.7 µM. 0.71% of 220,000 active. AID 781;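 active means inhibition above about 70%, limit read from the data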;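 further: 0% = full 14-3-3 plus peptide FRET controls and 100% = background without 14-3-3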
# eIF4H inh = inhibitors of RNA binding by human eIF4H. eIF4H fluorescence polarization binding assay. 0.94% of 290,000 active. inhibition, % at 35 µM. Q15056;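 further: calls also rest on retests at 20 µM and on dose response follow-up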
# PABP polyA inh = PABP-poly(A) binding inhibition. P11940. PABP-poly(A) RNA binding, fluorescence polarization. calls only at 35 µM. 1% of 290,000 active. AID 2014;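 further: calls also rest on retests at 20 µM and on dose response follow-up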
# Active calls of the source: *; i = inactive; ? = inconclusive; . = no result shown; + = active, no number; [ ] = another dose, or the depositor's remark. Unless noted, how the calls were made is not given here.
SMILES,eIF4E-4G inh,PABP1 MLLE inh,14-3-3 Bad inh,eIF4H inh,PABP polyA inh
CCOc1ncccc1C(=O)OCC(=O)Nc1ccc2c(c1)OCO2,0,4,-4,21,i
Cn1c(=O)oc2cc(S(=O)(=O)Nc3cccc4c3CCCC4)ccc21,9,-7,8,62*,+
O=C(N=C1c2ccccc2CN1c1ccc(F)c(F)c1)c1cccnc1,-4,9,71*,0,i
O=C(NC(=S)Nc1ccc(NC(=O)c2ccccc2)cc1)c1ccc(F)cc1,.,33,.,-4,i
CCc1ccc(C(=O)NC(=S)Nc2ccc(N3CCOCC3)cc2)cc1,-3,40*,-9,-1,i
COc1ccc(-c2nc(CS(=O)CC(=O)NCC3CCCO3)c(C)o2)cc1 (centres undefined),0,14,0,0,i
NC(=O)C1CCCNC1 (centres undefined),-18,-2,-5,79*,+
Nc1nc(C2CC(=O)OC23CCCCC3)cs1 (centres undefined),5,-4,-1,13,i
COc1ccc(-c2cc(C(F)(F)F)nc(SCC(=O)NCCCN3CCOCC3)n2)cc1,1,-4,-10,2,i
COCCNC(=O)C(c1ccc(O)cc1)N(Cc1ccccc1)C(=O)CCC(=O)Nc1nccs1 (centres undefined),.,1,.,-20,i
CCn1c(=O)cc(OCC(=O)NCc2cccs2)c2ccccc21,2,13,-8,-1,i
COc1cc(NC(=O)Cn2nc(-c3ccc(F)cc3)ccc2=O)ccc1-n1cnnn1,-1,0,8,102*,i
COc1ccc(C)cc1NC(=O)C(NC(=O)c1cc(OC)c(OC)c(OC)c1)C(C)C (centres undefined),-2,-8,-2,91*,+
O=C1CC(c2ccc(F)cc2)Cc2nc(N3CCN(c4ccccc4)CC3)ncc21 (centres undefined),5,-5,-18,-5,i
Nc1nnnn1/N=C/c1cc(Cl)ccc1O,.,49*,.,20,i
Cc1ccccc1SCC(=O)NC1CCOC1=O (centres undefined),-1,40*,11,4,i
Cc1ccccc1SCC(=O)Nc1ccc(N2CCOCC2)cc1,2,20,-24,7,i
N#C/C(=C\c1ccc(O)c(O)c1)C(=O)Nc1cccc2ncccc12,.,-57,.,90*,+
O=C(N/N=C\c1c(O)ccc2ccccc12)c1ccc(S(=O)(=O)N2CCCCC2)cc1,13,-155,16,64*,+
CC(C)Cc1csc(NC(=O)c2ccc(Br)cc2)c1C(=O)O,3,7,-9,-4,i
c1ccc(Cc2nnc3n2CCCCC3)cc1,-1,3,37,-9,i
O=C(O)c1cccc(N2C(=O)/C(=C/c3ccc(SCc4ccc(Cl)cc4)o3)SC2=S)c1,49*,-136,85*,83,i
O=C1NC2=C(C(=O)CCC2)C(c2ccccc2Cl)N1 (centres undefined),.,-3,.,-2,i
CCc1nc2ccc(C(=O)N(C)CC(=O)Nc3ccc(F)c(F)c3F)cc2nc1CC,.,-24,.,.,.
Brc1ccc(CN2CCN(c3ccccn3)CC2)s1,6,1,85*,-6,i
SMILES,eIF4E-4G inh,PABP1 MLLE inh,14-3-3 Bad inh,eIF4H inh,PABP polyA inh
O=C(CSc1n[nH]c(-c2cc(Cl)ccc2Cl)n1)NCCN1C(=O)CSC1=O,-1,-9,1,4,i
NS(=O)(=O)c1ccc(NC(=O)c2ccc3nccnc3c2)cc1,94*,5,5,-2,i
Cn1c(=O)oc2cc(S(=O)(=O)NCc3ccc(F)cc3)ccc21,.,-5,.,28,i
CC1(C(=O)NS(=O)(=O)c2ccc(Cl)cc2)CCN1C(=O)C1(c2ccc(Cl)cc2)CCC1 (centres undefined),.,5,.,.,.
CCn1c(C)c(CS(=O)(=O)c2ccccc2)[nH]c1=O,10,38*,-8,0,i
NC1=NC(=O)/C(=C/c2ccc(Br)cc2)S1,.,1,.,-2,i
O=C(Nc1ccc(F)c(Cl)c1)c1cc(C2CCCCN2C(=O)c2cccs2)on1 (centres undefined),.,17,.,.,.
COP(=O)(OC)C(Nc1ccc(Cl)cc1)c1ccccc1 (centres undefined),.,-10,.,2,i
COc1cc(-c2noc(C3CCCN(C(=O)c4ccccc4)C3)n2)cc(OC)c1OC (centres undefined),.,9,.,-1,i
Cc1ccc(C(=O)NCCn2c(N)c(C#N)c3nc4ccccc4nc32)cc1,-5,-12,-2,56*,+
COc1ccc([C@@H]2C[C@H]3[C@@H](CN2S(=O)(=O)c2ccccc2)C(=O)C[C@@H](c2cccc4ccccc24)N3S(=O)(=O)c2ccc(C)cc2)cc1,.,-2,.,.,.
CCC(CC)C(=O)N(C)c1c(C)nc2c(OCCC3CCCCC3)cccn12,.,-3,.,.,.
O=C(CNC(=O)C12CC3CC(CC(C3)C1)C2)NC1=NCCS1,-10,45*,1,-5,i
O=C(CN1C(=O)NC2(CCCc3ccccc32)C1=O)NCC(F)(F)F (centres undefined),.,8,.,-2,i
O=C1CCC(c2ccc3ccccc3c2)O1 (centres undefined),.,10,.,.,.
COc1ccc2c(c1)CC/C(=C\Nc1ccc3c(c1)OCO3)C2=O,-2,-92,-9,66*,+
CC1(C)Cc2c(ccc3ccccc23)/C(=C/C(=O)N2CCCCC2)N1,1,21,71*,-4,i
COc1ccccc1C(=O)NCCn1ccc2ccccc21,1,43*,-10,-10,i
COc1ccc(CN2CCN(S(=O)(=O)c3ccc(F)cc3)CC2)c(OC)c1OC,-9,-1,77*,-2,i
O=c1oc2cc(S(=O)(=O)NCCCO)ccc2c2ccc(S(=O)(=O)NCCCO)cc12,-4,0,1,-4,i
COCc1cc(=O)[nH]c(-c2ccccc2)n1,0,-10,-8,-4,i
O=[N+]([O-])c1cc(CN2CCCC2)c2cccnc2c1O,10,15,-13,87*,i
O=[N+]([O-])c1ccc(NN=C(Oc2ccccc2)c2ccc([N+](=O)[O-])cc2)cc1,.,-103,.,.,.
CC(C)(O)CCCC(C)(O)c1ccc(C(=O)O)cc1O (centres undefined),-18,14,18,84*,i
O=P(C(=S)Nc1ccccc1Cl)(c1ccccc1)c1ccccc1,.,-3,.,.,.
SMILES,eIF4E-4G inh,PABP1 MLLE inh,14-3-3 Bad inh,eIF4H inh,PABP polyA inh
CC(C)C1NC2(C(=O)c3ccccc3C2=O)C2C(=O)N(c3ccc(F)cc3)C(=O)C12 (centres undefined),4,39,10,51*,+
CCOc1ccc(S(=O)(=O)N(C)CC(=O)NCc2ccccn2)cc1Cl,.,-6,.,-21,i
Nc1nc(-c2ccccn2)nc(N)c1Cc1ccccc1F,-2,-1,-8,3,i
CC(C)(C)NC(=O)c1ccc2nsnc2c1,5,2,90*[fluorescence artefact?],13,i
NCc1cc2c3c(c1)CCCN3CCC2,.,36*,.,93*,+
Cc1ccc2c(c1)C1C=CCC1C(C(=O)NCCCN1CCOCC1)N2 (centres undefined),.,-18,.,.,.
NC(=S)N/N=C/c1c(O)ccc2ccccc12,7,47*,-6,4,i
CC(C)(C)NC(=O)Cn1nnc(-c2cccs2)n1,9,12,-5,65*,+
